High-throughput results deposited in PubChem by several laboratories.
In the library only some 3.7% were active in any assay of this set; here they are far more common.
tim23-1 inh – growth inhibitors of tim23-1 mutant yeast; S. cerevisiae tim23-1 growth, BacTiter-Glo luminescence, 24 h; inhibition, % at 20 µM; actives 1.3% (n = 330,000);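 active = growth inhibition of the mutant yeast at or above 50%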;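 also: temperature-sensitive mutant grown at 25 °C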
tim10-1 inh – growth inhibitors of tim10-1 mutant yeast; S. cerevisiae tim10-1 ts strain growth, BacTiter-Glo, 24 h; inhibition, % at 20 µM; actives 2.2% (n = 330,000); AID 463190;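 active = inhibition of at least 40%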;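 also: mutant grown at 25 °C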
PfHsp90 yeast 2 – reduces growth (ATP signal) of yeast expressing P. falciparum Hsp90 | S. cerevisiae expressing PfHsp90, BacTiter-Glo ATP, 48 h; yeast lacking PDR1 and PDR3 efflux regulators | inhibition, % at 9.4 µM | actives 0.32% (n = 310,000) | AID 504621;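 active = every replicate shows inhibition above about 80%, whatever the replicate mean, limit read from the data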
V-ATPase pH – regulators of yeast V-ATPase proton transport; S. cerevisiae, pHLuorin cytosolic pH fluorescence; response, % at 10 µM; actives 0.37% (n = 350,000); AID 504577; in the data active = response mostly above about 7.3%, no sharp cut-off; inactive = mostly below about 5.4%; also: actives read high
TIM10 inh – TIM10 yeast growth inhibition; S. cerevisiae TIM10 strain growth, BacTiter-Glo luminescence, 24 h; inhibition, % at 10 µM; actives 1.4% (n = 330,000);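 active = inhibition of 40% or more at the single tested concentration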;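 also: wild-type TIM10 isogenic control strain grown at permissive 25 °C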
tim10-1 confirm – tim10-1 yeast growth inhibition, confirmed; shares compounds with tim10-1 inh; S. cerevisiae tim10-1 ts strain growth, BacTiter-Glo, 24 h; inhibition, % at 20 µM; actives 56% (n = 7,400); AID 463213;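 active = inhibition of yeast growth at or above a set limit in either of two repeat tests at 20 µM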;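 also: tim10-1 mutant grown at permissive 25 °C to find synthetic lethal compounds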
Each line names hits and unclear results; the compound was inactive in the other large screens (follow-up assays come after a bar, where shown).

COc1ccc(CCN2CC(C(=O)Nc3ccc(S(C)(=O)=O)cc3)CC2=O)cc1OC (stereo unspecified)	none
CCCCCCN1C[C@@H](n2cc(COC(=O)c3ccccc3)nn2)[C@H](O)C[C@@H]1c1ccccc1	none (no result: tim23-1 inh, tim10-1 inh, PfHsp90 yeast 2, TIM10 inh)
CN(Cc1ccccc1)C(=O)c1ccc(NC(=O)C2CCCN(C(=O)OC(C)(C)C)C2)cc1 (stereo unspecified)	none
Cc1ccc(C)c(NS(=O)(=O)c2ccc(-c3coc(C)n3)cc2)c1	tim10-1 inh 41 | tim10-1 confirm inactive
Cc1nc2c(Br)c(C)nn2c2c1CCC2	tim10-1 inh 48 | tim10-1 confirm inactive
O=C(C1CC1)N1CCc2[nH]c3ccccc3c2C1	none (no result: PfHsp90 yeast 2)
CC(=O)c1sc(N/N=C\c2ccc(Br)cc2)nc1C	none
Cc1ccc(-c2ccc(/C=N/NC(N)=S)o2)cc1	tim10-1 inh 42 | tim10-1 confirm inactive
O=C(NC1CCCCC1)C(c1ccc2ncccc2c1)N(Cc1cccs1)C(=O)c1cccs1 (stereo unspecified)	none
CC(NC(=O)Cc1cccs1)C(c1cccs1)N1CCN(c2ccccc2F)CC1 (stereo unspecified)	tim10-1 inh 46 | tim10-1 confirm 37
Cc1ccc(C2(c3ccccc3)NC(=O)N(CC(=O)NC3(C#N)CCCC3)C2=O)cc1C (stereo unspecified)	none
O=C(N/N=C/c1ccc2c(c1)OCO2)c1ccc2c(c1)OCO2	none
CCCCN(CCCNC(=O)c1ccc2c(c1)NC(=O)CN2C)c1ccccc1	none (no result: tim23-1 inh, tim10-1 inh, PfHsp90 yeast 2, TIM10 inh)
N#C/C(=C/c1ccc(N2CCCCCC2)o1)c1cccc(F)c1	tim10-1 inh 61 | tim10-1 confirm 57
CCc1ccc(-c2csc(NC(=O)C3CC(=O)N(c4ccc5c(c4)OCCO5)C3)n2)cc1 (stereo unspecified)	tim10-1 inh 47 | tim10-1 confirm inactive
COc1ccc(N2C(=O)CC(Sc3nc4ccccc4s3)C2=O)cc1 (stereo unspecified)	tim10-1 inh 41 | tim10-1 confirm 33
Cc1nnc(SC2CC(=O)N(c3ccccc3)C2=O)s1 (stereo unspecified)	tim10-1 inh 47 | tim10-1 confirm 38
CCN1CCC(O)(/C=C/c2ccc(C(C)C)cc2)C(C(=O)/C=C/c2ccc(C(C)C)cc2)C1 (stereo unspecified)	none (no result: tim23-1 inh, tim10-1 inh, TIM10 inh)
Cc1cc(-c2nc3ncccc3o2)ccc1NC(=O)c1ccc([N+](=O)[O-])o1	none (no result: tim23-1 inh, tim10-1 inh, TIM10 inh)
O=C(N/N=C/c1cccnc1)c1cc2ccccc2o1	none
CN(C)CCCN(C(=O)c1ccc(C(=O)c2ccccc2)cc1)c1nc2c(F)cccc2s1	tim10-1 inh 47 | tim10-1 confirm inactive
O=C(NCCCN1CCOCC1)c1ccc(/C=C2\Oc3ccccc3N(Cc3ccccc3F)C2=O)cc1	tim10-1 inh 47 | tim10-1 confirm inactive
COc1cc(OC)c(C(=O)Nc2ccc(S(=O)(=O)N3CCCCC3)cc2)cc1OC	none
COC(C[C@H](O)C[C@@H](O)[C@H](C)OCc1ccccc1)OC	none
Cc1ccc(NC(=O)c2sc3ncn(CC(=O)N4CCOCC4)c(=O)c3c2C)c(Br)c1	none
N/C(=N\OC(=O)c1ccccc1Br)c1ccc([N+](=O)[O-])cc1	none
O=C(/C=C/Nc1ccc(S(=O)(=O)Nc2ncccn2)cc1)c1ccc2ccccc2c1	none
Cc1ccc(S(=O)(=O)N2CCOCC2)cc1NC(=O)CNC(C)c1ccccc1 (stereo unspecified)	none (no result: PfHsp90 yeast 2)
O=C(c1ccc(Cl)c(S(=O)(=O)N2CCCCC2)c1)N1CCN(Cc2ccccc2)CC1	none
CCOC(=O)C1(S(=O)(=O)c2ccc(Cl)cc2)CCN(Cc2ccc(C)cc2)CC1	tim10-1 inh 50 | tim10-1 confirm inactive
COc1ccc2c(c1)NC(c1cc(Cl)cc(Cl)c1O)c1cccn1-2 (stereo unspecified)	none
Cc1ccc(C(=O)Nc2ncccc2O)o1	none
COc1ccc(CN(C(=O)CN2C(=O)C(C)Oc3ccccc32)C2CCCC2)c(OC)c1 (stereo unspecified)	tim10-1 inh 41 | tim10-1 confirm inactive
Cc1nn(-c2ccccc2)c(Cl)c1/C=N/Nc1ccc(S(=O)(=O)Nc2ccccc2C(=O)O)cc1[N+](=O)[O-]	tim10-1 inh 42 | tim10-1 confirm 36
Cc1ccc(Nc2nnc(C3C(=O)N(C)C4(C)CC3c3cc(Br)ccc3O4)s2)cc1 (stereo unspecified)	tim10-1 inh 45 | tim10-1 confirm inactive
O=C(NNC(=S)Nc1cccc(C(F)(F)F)c1)c1cccc(Cl)c1	tim10-1 inh 50 | tim10-1 confirm 46
O=c1oc(Nc2cccc(F)c2)nc2ccccc12	none
CCc1nc2c(c(=O)c3ccccc3n2C)c(=O)n1C1CCCCCC1	tim10-1 inh 40.5 | tim10-1 confirm inactive
O=P(OC1CCCCC1)(OC1CCCCC1)C(O)c1c(Cl)cccc1Cl (stereo unspecified)	tim10-1 inh 42.7 (no result: V-ATPase pH) | tim10-1 confirm inactive
CCOc1cc(/C=C/C(=O)c2ccc(O)cc2)ccc1OCC(=O)N(C)C	none
Cc1ccnc(Nc2nc(-c3ccc(F)cc3)cs2)c1	tim10-1 inh 41.8 | tim10-1 confirm inactive
Nc1cc(-c2ccc(Br)cc2)nn1Cc1ccccc1	none (no result: tim23-1 inh, tim10-1 inh, TIM10 inh)
CCOc1ccc(C(C)C)cc1S(=O)(=O)n1ccnc1C	tim10-1 inh 41 | tim10-1 confirm inactive
CC1CCCC(NC(=O)c2ccncc2)C1C (stereo unspecified)	none
CCN(Cc1ccccc1)C(=O)c1ccc(Cl)cc1[N+](=O)[O-]	none
O=C1CC(Sc2nnc(-c3ccccc3)o2)C(=O)N1c1ccccc1 (stereo unspecified)	tim10-1 inh 51 | tim10-1 confirm 51
CCOc1cccc2sc(N(CCN(CC)CC)C(=O)c3ccc(S(=O)(=O)N4CCCCC4)cc3)nc12	tim10-1 inh 48 | tim10-1 confirm inactive
COc1ccc(C(=O)NCCc2nc3cc([N+](=O)[O-])ccc3n2C)cc1	tim10-1 inh 55 | tim10-1 confirm 38
CC(C)(C)OC(=O)N1CCC[C@H]1c1nnc(SCc2ccc(Cl)cc2Cl)o1	tim10-1 inh 40 | tim10-1 confirm inactive
Cc1ccc(Nc2nnc(SCc3nc4ccccc4c(=O)[nH]3)s2)cc1	none
COc1ccccc1N1CCN(C2CCCN(C(=O)c3ccccn3)C2)CC1 (stereo unspecified)	none
Clc1ccc(-c2n[nH]c3c2CCC3)c(Cl)c1	tim10-1 inh 40.9 | tim10-1 confirm inactive
COc1ccc(OCC2NCCc3cc(OC)c(OC)cc32)cc1 (stereo unspecified)	none
COc1cc2c(cc1NC(=O)COC(=O)[C@@H](NC(=O)c1ccccc1F)C(C)C)oc1ccccc12	tim10-1 inh 40 | tim10-1 confirm inactive
COc1ccc(C=C(c2nc3ccccc3s2)c2nc3ccccc3s2)cc1O	none
Cn1c2ccccc2c(=O)c2cc(C#CC3(O)CCCCC3)ccc21	tim10-1 inh 44 | tim10-1 confirm 39
CCCC(C(=O)NCc1ccco1)N(Cc1ccco1)C(=O)CNS(=O)(=O)c1ccccc1 (stereo unspecified)	none
CC(=O)Nc1ccc2nc(CN3CCN(CC(C)C)C(CCO)C3)ccc2c1 (stereo unspecified)	none (no result: PfHsp90 yeast 2)
Cc1cc(C)cc(C(=O)O/N=C(\N)c2ccc(Br)cc2)c1	tim10-1 inh 40.4 | tim10-1 confirm 31.5
COc1cccc2sc(N(CCCN(C)C)C(=O)c3ccc(S(=O)(=O)N4CCc5ccccc5C4)cc3)nc12	none
O=C(Nc1ccc(N2CCOCC2)c(Cl)c1)c1c(F)c(F)c(F)c(F)c1F	tim10-1 inh 50 | tim10-1 confirm 40
